This is an account of results in PubChem BioAssay AID1347142 (National Center for Advancing Translational Sciences (NCATS), 2019).

Inconclusive results are not listed. Calls of active or inactive are those of the source. Calls come from the whole dose curve; as a rule, active = well fitted inhibition curve with a large enough effect; inconclusive = small, poorly fitted or top-dose-only effect; inactive = no such curve, though single readings can be large or run the other way.
Note: nearly all actives have a fitted effect of over 80% in size.
Potency is the fitted concentration of half-maximal effect.

Chain of N-terminal Xaa-Pro-Lys N-methyltransferase 1 (Homo sapiens) (Q9BV86 whole entry, looked up): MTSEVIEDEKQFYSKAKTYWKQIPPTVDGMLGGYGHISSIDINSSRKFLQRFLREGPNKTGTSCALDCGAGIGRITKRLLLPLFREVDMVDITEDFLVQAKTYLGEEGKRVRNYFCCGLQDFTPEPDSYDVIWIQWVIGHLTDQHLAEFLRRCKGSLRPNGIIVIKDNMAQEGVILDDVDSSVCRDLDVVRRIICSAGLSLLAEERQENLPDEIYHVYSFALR

This assay concerns the target N-terminal Xaa-Pro-Lys N-methyltransferase 1 (Homo sapiens) (UniProt Q9BV86). Description: qHTS Assay for Inhibitors of N-terminal methyltransferase 1 (NTMT1): ThioGlo3 Assay Confirmatory Screen, Round 1. The note with it: NTMT1 SAHH-coupled ThioGlo3 fluorescence, 30 min; series mostly up to 56.8 µM. In a few lines: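 Human NTMT1 at 125 nM was preincubated 1 min at room temperature with compounds at various concentrations or 1 uM RCC1-6 control. Substrate mix (100 uM SAM, 10 uM SAHH, 15 uM ThioGlo3) was added, and fluorescence (Ex 340/Em 450 nm) was read at start and after 30 min, normalized to background.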
For orientation: qHTS replaces the single test concentration by a dilution series.
As for `OCC1OC(n2cnc3c(NCc4ccco4)ncnc32)C(O)C1O` (stereo unspecified), the Potency is 19.2 µM (active).
Take `COc1cc2c(NC3CCN(C)CC3)nc(N3CCCN(C)CC3)nc2cc1OCCN(C)CCN(C)C`: the Potency is 27.1 µM (active).
In the case of `COC1C(O)C(CO)OC1n1cnc2c(NC3CCCCC3)ncnc21` (stereo unspecified) it was “inactive”; in that of `CCC(CC)n1ccc2c(C(=O)NCc3c(C)cc(C)[nH]c3=O)cc(C#N)cc21`, 15.2 µM (active).
On to `OC[C@@H]1O[C@@H](n2cnc3c(NC4CCCC4)ncnc32)[C@H](O)[C@H]1O`, for which the Potency entry is “inactive”.
In the case of `CNC(=O)c1cnn(-c2nc(N)c3ncn([C@@H]4O[C@H](CO)[C@@H](O)[C@H]4O)c3n2)c1` it was “inactive”.
The same measure for `Nc1ncnc2c1[nH]c(=O)n2C1CC(O)C(CO)O1` (stereo unspecified): “inactive”; for `COc1cc2c(NC3CCN(C)CC3)nc(N3CCCCC3)nc2cc1OCCOCCN1CCCC1`: 27.1 µM (active); for `C/C(=C\CNc1ncnc2c1ncn2[C@@H]1O[C@@H](CO)[C@@H](O)[C@H]1O)CO`: “inactive”.
In the case of `COc1cc2c(NC3CCN(C)CC3)nc(N3CCCN(C)CC3)nc2cc1OCCCCN(C)C` it was 24.1 µM (active); in that of `C=CCNc1nc(NC2CCN(C)CC2)c2cc(OC)c(OC)cc2n1`, 27.1 µM (active); in that of `COc1cc2c(NC3CCN(C)CC3)nc(N3CCCN(C)CC3)nc2cc1OCCCCCN`, 24.1 µM (active).
For `COc1cc2c(NC3CCN(C(C)C)CC3)nc(N3CCCN(C4CCCCC4)CC3)nc2cc1OCCCN1CCCC1`, the Potency was 24.1 µM (active).
`OC[C@@H]1O[C@@H](n2cnc3c(N[C@H]4CCC[C@@H]4O)ncnc32)[C@H](O)[C@H]1O`: the Potency result is “inactive”.
In the case of `COc1cc2nc(N3CCCCC3)nc(NC3CCN(C)CC3)c2cc1OC` it was 27.1 µM (active); in that of `[N-]=[N+]=Nc1nc2c(N)ncnc2n1C1OC(CO)C(O)C1O` (stereo unspecified), 21.5 µM (active); in that of `CNc1ncnc2c1ncn2[C@@H]1O[C@H](CO)C(O)[C@H]1O` (stereo partly specified), “inactive”.
For `COc1cc2nc(N3CCCN(C)CC3)nc(N(C)C)c2cc1OC`, the Potency result is “inactive”.
`CCN(CC)c1nc(NC2CCN(C)CC2)c2cc(OC)c(OC)cc2n1`: the Potency was 27.1 µM (active).
In the case of `Nc1ncnc2c1ncn2[C@@H]1O[C@H](CO)[C@@H](O)[C@H]1O` it was 1.08 µM (active); in that of `OC[C@@H]1O[C@@H](n2cnc3c(NCc4ccco4)ncnc32)[C@H](O)[C@H]1O`, 24.1 µM (active); in that of `CSc1nc(N)c2ncn([C@@H]3O[C@H](COP(=O)(O)OP(=O)(O)O)C(O)[C@H]3O)c2n1` (stereo partly specified), “inactive”.
The same measure for `OC[C@H]1O[C@@H](n2cnc3c(NCc4ccccc4)ncnc32)[C@H](O)[C@@H]1O`: “inactive”; for `COc1cc2c(NC3CCN(C)CC3)nc(N3CCCN(C)CC3)nc2cc1OCCCN1CCOCC1`: 24.1 µM (active).
In the case of `CNC(=O)[C@H]1O[C@@H](n2cnc3c(NCc4ccc(N)cc4)ncnc32)[C@H](O)[C@@H]1O` it was “inactive”; in that of `COc1cc2c(NC3CCN(C(C)C)CC3)nc(N3CCCCC3)nc2cc1OCCCN1CCCCC1`, 21.5 µM (active).
`CSc1nc(N)c2ncn([C@H]3O[C@H](COP(=O)(O)OP(=O)(O)O)[C@@H](O)[C@@H]3O)c2n1`: the Potency result is “inactive”.
The same measure for `COc1cc2nc(N(C)C)nc(NC3CC3)c2cc1OC`: “inactive”; for `COc1cc2c(NC3CCN(C)CC3)nc(N3CCCN(C)CC3)nc2cc1OCCCCN`: 21.5 µM (active).
`COc1cc2c(NC3CCN(C)CC3)nc(N3CCN(C)CC3)nc2cc1OCCOCCN(C)C`: the Potency is 21.5 µM (active).
Regarding `Cc1ccccc1CNc1ncnc2c1ncn2[C@@H]1O[C@H](CO)[C@@H](O)[C@H]1O`, the Potency was 27.1 µM (active).
In the case of `CCCN(C)CCCOc1cc2nc(N3CCCN(C)CC3)nc(NC3CCN(C)CC3)c2cc1OC`, the Potency is 27.1 µM (active).
The same measure for `COc1cc2nc(N(C)C)nc(NC3CCN(C)CC3)c2cc1OC`: 24.1 µM (active); for `CC(C)N(CCCNC(=O)Nc1ccc(C(C)(C)C)cc1)C[C@H]1O[C@@H](n2cc(Br)c3c(N)ncnc32)[C@H](O)[C@@H]1O`: “inactive”; for `OC[C@H]1O[C@H](n2cnc3c(NC4CCCC4)nc(Cl)nc32)[C@@H](O)[C@@H]1O`: “inactive”.
In the case of `Nc1ncnc2c1ncn2C1CC(O)C(CO)O1` (stereo unspecified) it was “inactive”.
